Test results reported in PubChem BioAssay (NCATS).
Inconclusive results are not listed. The source made the active and inactive calls. Calls come from the whole dose curve; as a rule, active = well fitted curve in the direction sought with a large enough effect; inconclusive = small, poorly fitted or top-dose-only effect, or another doubt; inactive = no such curve, though single readings can be large; an effect the other way counts as inactive or inconclusive.

tested on: Zika virus NS2B-NS3 protease; experiment: Primary screen GU AMC qHTS for Zika virus inhibitors (AID 1347154); conditions: Zika NS2B-NS3 unlinked protease, AMC fluorogenic substrate; series mostly up to 54.1 µM; activity change, negative = inhibition: at the top concentration;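 note: 0% = no-inhibitor control and -100% = no-enzyme control; nearly all actives have a fitted effect of over 70% in size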
Summary of the method: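 Fluorogenic AMC-substrate cleavage by noncovalent NS2B-NS3 protease complex (25 nM, pH 8.0 Tris buffer with Tween 20) followed for 15 minutes at room temperature (~20% conversion). Percent inhibition from ex340/em450 signal change, fitted by 4-parameter Hill equation.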

Activity change, negative = inhibition, inactive:
NCCC(=O)c1ccccc1N 0.925%
CCCCCCCC/C=C\CCCCCCCCOC[C@H](COP(=O)([O-])OCC[N+](C)(C)C)OC(C)=O 11.8% [at 6.83 µM]
Nc1ncnc2c1ncn2[C@H]1O[C@@H](CSCC[C@@H](N)C(=O)O)[C@H](O)[C@@H]1O 1.23%
NC1(C(=O)O)CCc2cc(P(=O)(O)O)ccc21 (centres undefined) 2.84%
H-LVVYPWTQR-OH 5.8% [at 6.83 µM]
O=[N+]([O-])c1cc2nc(O)c(O)nc2cc1[N+](=O)[O-] 3.2%
COC1C(O)C(CO)OC1n1cnc2c(NC3CCCCC3)ncnc21 (centres undefined) 21.4%
CCCCC/C=C\C/C=C\C/C=C\C/C=C\CCCCCC(=O)O -5.55% [at 6.83 µM]
COc1ccc2[nH]cc(CCO)c2c1 -6.5%

tested on: not listed separately; experiment: Primary qHTS for small molecule stabilizers of the endoplasmic reticulum resident proteome: Secreted ER Calcium Modulated Protein (SERCaMP) assay (AID 1508630); conditions: SH-SY5Y GLuc-SERCaMP (Gaussia luciferase released on ER calcium loss) secretion, thapsigargin, luminescence; series mostly up to 38.4 µM; activity change, negative = inhibition: at the top concentration; note: % is set by controls: 0 for no effect and ±100 for the full control effect
Summary of the method: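 GLuc-SERCaMP-expressing SH-SY5Y cells, pretreated 16 h with compound, are challenged with thapsigargin to empty ER calcium stores; after 4 h, coelenterazine is added directly to the medium and luminescence is imaged.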

Activity change, negative = inhibition, inactive:
CCCCC[C@H](O)/C=C/C=C\C=C\C=C\[C@@H](O)[C@@H](O)CCCC(=O)O 7.52% [at 0.478 µM]
CC[C@H](C)[C@H](NC(=O)[C@H](C)NC(=O)[C@H](CC(N)=O)NC(=O)[C@H](CCCCN)NC(=O)[C@H](Cc1ccccc1)NC(=O)[C@H](CC(C)C)NC(=O)[C@@H](NC(=O)[C@@H](NC(=O)[C@H](CC(C)C)NC(=O)[C@@H]1CCCN1C(=O)[C@@H](NC(=O)[C@H](CCC(N)=O)NC(=O)[C@H](CO)NC(=O)[C@H](CCCCN)NC(=O)[C@H](CCC(=O)O)NC(=O)[C@H](CO)NC(=O)[C@@H](NC(=O)[C@H](CCSC)NC(=O)[C@H](Cc1ccccc1)NC(=O)CNC(=O)CNC(=O)[C@@H](N)Cc1ccc(O)cc1)[C@@H](C)O)[C@@H](C)O)C(C)C)[C@@H](C)O)C(=O)N[C@H](C(=O)N[C@@H](CCCCN)C(=O)N[C@@H](CC(N)=O)C(=O)N[C@@H](C)C(=O)N[C@@H](Cc1ccc(O)cc1)C(=O)N[C@@H](CCCCN)C(=O)N[C@@H](CCCCN)C(=O)NCC(=O)N[C@@H](CCC(=O)O)C(=O)O)[C@@H](C)CC -16.9% [at 3.88 µM]
Cn1cnc2c(ncn2[C@@H]2O[C@H](CO)[C@@H](O)[C@H]2O)c1=N 12.4%
c1ccc(Oc2nc(NC3CCCCC3)c3[nH]cnc3n2)cc1 14.6%
C=C1/C(=C\C=C2/CCC[C@]3(C)C([C@H](C)CCCC(C)(C)O)CC[C@@H]23)C[C@@H](O)C[C@@H]1O (some centres undefined) -19.4% [at 3.88 µM]
Clc1ccc2ncnc(NCc3ccc4c(c3)OCO4)c2c1 2.56% [at 76.3 µM]
CCC1Cc2cc(O)ccc2C2=C1c1ccc(O)cc1CC2CC (centres undefined) 20.4%
COCCCCCCCCCCCC(=O)O -27.3% [at 3.88 µM]
CC(C)c1ccc2c(c1)CC[C@H]1[C@](C)(CN)CCC[C@]21C 136%
C/C(O)=C1\C(=O)[C@@H]2[C@H]3c4c[nH]c5cccc(c45)C[C@H]3C(C)(C)N2C1=O -12.7%
CC12CCC3c4ccc(O)cc4CCC3C1CCC2O (centres undefined) 20.9%
CCCN(C/C=C/I)C1CCc2cccc(O)c2C1 (centres undefined) -20.4%
C1CCC(NC(=NC2C3CC4CC(C3)CC2C4)N2CCOCC2)CC1 (centres undefined) 44.1%
CO[C@H]1C[C@@H]2CC[C@@H](C)[C@@](O)(O2)C(=O)C(=O)N2CCCC[C@H]2C(=O)O[C@H](C(C)C[C@H]2CC[C@@H](O)[C@H](OC)C2)CC(=O)[C@H](C)/C=C(\C)[C@@H](O)[C@@H](OC)C(=O)[C@H](C)C[C@H](C)/C=C/C=C/C=C/1C (some centres undefined) 29% [at 21.6 µM]
Cc1ccc(/C=C2/CNC/C(=C\c3ccc(C)cc3)C2=O)cc1 183%
c1ccc(CN(CCN(Cc2ccccn2)Cc2ccccn2)Cc2ccccn2)nc1 181%
NC(C(=O)O)[C@H](O)C(=O)O (some centres undefined) -25.6%
CSCC[C@H](NC(=O)[C@H](Cc1ccccc1)NC[C@@H](NC[C@@H](N)CS)C(C)C)C(=O)O 9.65%
CCCCC(C)(C)[C@H](O)/C=C/[C@H]1[C@H](O)CC(=O)[C@@H]1C/C=C\CCCC(=O)O 8.87% [at 3.88 µM]
COc1ccc(CC(N)C(=O)NC2C(O)[C@H](n3cnc4c(N(C)C)ncnc43)O[C@@H]2CO)cc1 (some centres undefined) 278%
O=c1nc2ccccc2c2n1CC(CN1CCN(c3ccccc3)CC1)N2 (centres undefined) 14.6%
COC(=O)[C@H]1C2CC3c4[nH]c5ccccc5c4CCN3CC2CC[C@@H]1O (some centres undefined) 27%
CC(O)(C(=O)Nc1ccc(S(=O)(=O)c2ccccc2)cc1)C(F)(F)F (centres undefined) -24.9%
COc1oc(=O)c2cc(N)ccc2c1Cl 58.2%
CCCCC[C@H](O)/C=C/[C@@H]1[C@@H](CC(=O)CCCCC(=O)O)[C@@H](O)C[C@H]1O 35.8% [at 3.88 µM]
NC(=O)N/N=C/c1ccc(Oc2ccc(F)cc2)cc1 -33.7%
COC(=O)[C@@H](c1ccccc1Cl)N1CCc2sccc2C1 9.36%
CCCCC(C)(O)C/C=C/[C@H]1[C@H](O)CC(=O)[C@@H]1CCCCCCC(=O)O (some centres undefined) -15.4% [at 3.88 µM]
CCCCCCCCCC(=O)OCC(CO)OC(=O)CCCCCCCCC (centres undefined) -13.4% [at 3.88 µM]
NCCC(=O)c1ccccc1N -10.2%
CCCCCCCC/C=C\CCCCCCCCOC[C@H](COP(=O)([O-])OCC[N+](C)(C)C)OC(C)=O -15.7% [at 3.88 µM]
Nc1ncnc2c1ncn2[C@H]1O[C@@H](CSCC[C@@H](N)C(=O)O)[C@H](O)[C@@H]1O -7.74%
NC1(C(=O)O)CCc2cc(P(=O)(O)O)ccc21 (centres undefined) 13.4%
H-LVVYPWTQR-OH 18.2% [at 3.88 µM]
O=[N+]([O-])c1cc2nc(O)c(O)nc2cc1[N+](=O)[O-] -27.3%
COC1C(O)C(CO)OC1n1cnc2c(NC3CCCCC3)ncnc21 (centres undefined) -1.47%
CCCCC/C=C\C/C=C\C/C=C\C/C=C\CCCCCC(=O)O 14.9% [at 3.88 µM]
COc1ccc2[nH]cc(CCO)c2c1 8.66%

Potency, inactive:
COc1c(C=O)c(O)cc2c1C(=O)c1ccccc1C2=O
N#CC(C#N)=C(N)/C(C#N)=C/c1ccc2[nH]ccc2c1
